# KCNH2 WT inh: inhibitors of human wildtype KCNH2 potassium channel; hit rate 0.37% among 340,000; AID 720551; U2OS, BacMam KCNH2, thallium flux FluxOr; active compounds read low; Q12809; activity change, % at 1.84 µM;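 active = maximum activity change below -70%; inconclusive = maximum activity change between -70% and -50%; inactive = maximum activity change above -50%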; also: % is scaled to controls: 0 for no effect and ±100 for the full control effect
# Target sequence (Q12809 whole entry, looked up): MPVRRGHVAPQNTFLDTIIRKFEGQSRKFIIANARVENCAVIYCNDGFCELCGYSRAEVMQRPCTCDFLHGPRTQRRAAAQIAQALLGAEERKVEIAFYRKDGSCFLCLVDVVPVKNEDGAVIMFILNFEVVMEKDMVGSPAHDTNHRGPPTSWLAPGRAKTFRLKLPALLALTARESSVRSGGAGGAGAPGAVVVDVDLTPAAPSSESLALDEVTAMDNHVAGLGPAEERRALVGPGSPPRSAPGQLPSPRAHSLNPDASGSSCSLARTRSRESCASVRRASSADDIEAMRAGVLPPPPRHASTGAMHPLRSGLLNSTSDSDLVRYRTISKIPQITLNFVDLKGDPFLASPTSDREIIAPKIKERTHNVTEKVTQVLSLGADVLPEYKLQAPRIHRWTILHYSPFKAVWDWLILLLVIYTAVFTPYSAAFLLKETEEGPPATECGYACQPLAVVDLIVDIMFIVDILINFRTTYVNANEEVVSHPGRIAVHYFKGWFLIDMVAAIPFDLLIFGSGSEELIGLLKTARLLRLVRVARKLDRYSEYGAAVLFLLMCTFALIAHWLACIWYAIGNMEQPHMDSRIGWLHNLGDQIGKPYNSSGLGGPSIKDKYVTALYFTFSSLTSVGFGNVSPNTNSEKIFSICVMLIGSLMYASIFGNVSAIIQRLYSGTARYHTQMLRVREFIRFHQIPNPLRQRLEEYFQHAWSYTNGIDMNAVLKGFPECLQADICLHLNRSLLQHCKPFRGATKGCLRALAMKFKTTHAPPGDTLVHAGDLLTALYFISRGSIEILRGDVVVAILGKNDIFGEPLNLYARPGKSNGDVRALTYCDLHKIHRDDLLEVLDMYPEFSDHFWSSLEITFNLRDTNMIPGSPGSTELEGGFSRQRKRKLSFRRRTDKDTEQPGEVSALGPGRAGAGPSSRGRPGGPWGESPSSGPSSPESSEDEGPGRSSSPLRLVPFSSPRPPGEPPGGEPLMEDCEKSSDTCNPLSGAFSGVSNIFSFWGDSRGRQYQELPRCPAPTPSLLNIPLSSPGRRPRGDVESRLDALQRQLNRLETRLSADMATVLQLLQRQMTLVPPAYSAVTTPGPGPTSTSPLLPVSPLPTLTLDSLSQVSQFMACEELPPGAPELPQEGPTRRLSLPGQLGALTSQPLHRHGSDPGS
#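 U2OS cells transduced with wild-type KCNH2 virus are loaded with FluxOr dye for 45 min, and thallium flux is measured in kinetic reads before and after stimulation buffer. Rate constants are normalized to DMSO controls.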
# TRPV1 agonist: human TRPV1 agonism. activation, % at 8.33 µM. Q8NER1. TRPV1-expressing cells, Fluo-8 calcium influx, agonist mode. AID 540275. hit rate 0.19% among 320,000; in the data active = activation above about 80%; inconclusive = between about 30% and that limit; also: 0% is about no effect
#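 Fluo-8 calcium influx in TRPV1-expressing cells, kinetic read (ex 480/em 520 nm). Compound added and read 3 min for agonist activity, followed by capsaicin at EC20 final and 2 min further read for enhancement.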
# ClpP mod: qHTS Assay for Activators of ClpP. ATP-dependent Clp protease proteolytic subunit (Bacillus subtilis (strain 168)), P80244. AID 651965, 2013. purified B. subtilis ClpP, FRET peptide cleavage, 20 min. hit rate 1.9% among 340,000. Potency, µM (top dose mostly 57.5 µM), for the others: at the top dose activity change, negative = active; active = well fitted falling curve with a large enough effect; inconclusive = small, poorly fitted or top-dose-only effect; inactive = no such curve, though single readings can be large or run the other way; also: potency is read from the fitted curve at half-maximal effect; the source files actives as falling curves though it sought activators and does not explain the sign; nearly all actives have a fitted effect of over 65% in size
#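 ClpP 10 microg/mL final, pH 8 Tris/KCl buffer with BSA, glycerol, Tween-20; compound pinned in; FRET-FV substrate; RT 20 min; Ex320/Em430; ΔFRET vs ADEP 5.8 microM, DMSO, no enzyme.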
# TRPV1 PAM: enhances activation of the human vanilloid receptor TRPV1. hit rate 0.02% among 320,000. potentiation, % at 8.33 µM. Q8NER1. TRPV1-expressing cells, Fluo-8 calcium influx, capsaicin EC20 potentiation; in the data active = potentiation above about 80%; inconclusive = between about 30% and that limit; also: 0% is about no effect
#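 Fluo-8 calcium influx in TRPV1-expressing cells, kinetic read (ex 480/em 520 nm). Compound added and read 3 min for agonist activity, followed by capsaicin at EC20 final and 2 min further read for enhancement.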
# KCNH2 3.1 inh: KCNH2 3.1 (human) potassium channel inhibition; U2OS KCNH2 3.1, thallium flux FluxOr; active compounds read low; activity change, % (tested at about 1.8 µM); hit rate 0.95% among 340,000;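 active = maximum activity change below -70%; inconclusive = maximum activity change from -70% to -50%; inactive = maximum activity change above -50%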;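 also: thallium influx rate constant from kinetic fluorescence after stimulation buffer; % is scaled to controls: 0 for no effect and ±100 for the full control effect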
#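 We transduce U2OS cells with the mutant 3.1 virus, culture them overnight, load FluxOr with Red40 quencher for 45 min, then add stimulation buffer and read kinetically for 2 min to derive a normalized rate constant.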
# p53 reactivation: mutant p53 re-activation in reporter cells; Potency, µM (doses to about 92.2 µM), for inactives: at the top dose activity change, positive = activation, actives largely listed as activators; hit rate 0.063% among 320,000; H1299 p53-A138V BP100-luciferase reporter, luminescence, 24 h; also: potency is read from the fitted curve at half-maximal effect; % of control where 0% means no effect; nearly all actives have a fitted effect of over 45% in size
#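 p53-null H1299 cells stably carrying temperature-sensitive p53-A138V and a BP100-luciferase reporter were pinned with compounds (4-point, 1:5 series) and held 24 hrs at 37 deg C. Luminescence was read 10 min after detection reagent.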
# ClpP validation: inhibits B. subtilis ClpP protease, hit validation | shares compounds with ClpP mod | purified B. subtilis ClpP, FRET-FV substrate cleavage, 20 min | Potency, µM (top dose mostly 57.5 µM), inactives show at the top dose activity change, negative = inhibition, usual class: inhibitors | hit rate 40% among 470; also: potency is read from the fitted curve at half-maximal effect; % is scaled to controls: 0 for no effect and ±100 for the full control effect; nearly all actives have a fitted effect of over 70% in size
# Active calls of the source: *; ? = inconclusive; / = no result shown. An excerpt weighted towards active compounds, which were near 2.6% of everything screened. Unless noted, calls follow the shape of the dose curve; as a rule, active = well fitted curve in the direction sought with a large enough effect; inconclusive = small, poorly fitted or top-dose-only effect, or another doubt; inactive = no such curve, though single readings can be large; an effect the other way counts as inactive or inconclusive.
SMILES,KCNH2 WT inh,TRPV1 agonist,ClpP mod,TRPV1 PAM,KCNH2 3.1 inh,p53 reactivation,ClpP validation
Cc1ccc(-c2cc(C(=O)NCc3ccccc3Cl)c3ccccc3n2)cc1C,/,/,4.5µM*,/,/,/,27µM*
O=C(Nc1ccc2oc(-c3cccc4c(Br)cccc34)nc2c1)c1ccc(Br)cc1,/,/,-12%,/,/,/,/
Cc1ccc(C)c(N2CCN(C(=O)CCc3c(C)nn(-c4ccc(N5CCCC5)nn4)c3C)CC2)c1,/,/,-5%,/,/,/,/
Cc1cc(C)cc(NC(=O)/C=C/c2ccc([N+](=O)[O-])s2)c1,2,3,-3%,-3,9,?,/
Cc1ccc(C2C=C(c3ccc(F)cc3)Nc3nc(CCCO)nn32)cc1 (configuration not stated),/,/,4%,/,/,/,/
CSc1cccc(NC(=O)c2ccc3c(c2)c(C)c(C)n3Cc2ccc(F)cc2)c1,/,/,7.1µM*,/,/,/,27µM*
Cc1nn(-c2ccccc2)c2sc(C(=O)NC3CCCCC3)cc12,11,?,?,2,0,2%,/
Cc1nc2c(OCCN3C(=O)c4ccccc4C3=O)cccn2c1N(C)C(=O)CCC1CCCC1,/,/,1%,/,/,/,/
Cc1c(C(=O)NCCSCc2ccco2)cccc1[N+](=O)[O-],-4,19,3%,-11,8,-3%,/
O=C(CN1C(=O)COc2ccc(S(=O)(=O)NC3CCCC3)cc21)Nc1ccc(Cl)cc1,/,/,0%,/,/,/,/
CCCC(=O)Nc1ccc2oc(-c3ccc(OC)c(Br)c3)nc2c1,-8,1,8.9µM*,-4,-7,16%,24µM*
CC(C)(C)n1cnc2cc(NCc3ccccc3Cl)ccc21,/,/,-13%,/,/,/,/
CCCNC(=O)CNC(=O)c1ccccc1OCC(=O)Nc1ccc(Br)cc1,/,/,0%,/,/,/,/
COc1ccccc1NC(=O)Cn1c2ccccc2c2nc3n(c(=O)c21)CCS3,-4,1,3.2µM*,-26,-11,2%,?
COc1ccc(N2CC(c3nc(-c4ccccc4C)no3)CC2=O)cc1Cl (configuration not stated),/,/,0%,/,/,/,/
CN(c1ccccc1C(=O)NC1CC2CCC1C2)S(=O)(=O)c1ccccc1 (configuration not stated),-1,?,7.9µM*,-5,-23,-17%,-3%
COc1ccc(NC(=O)CCn2nc(-c3ccc(Cl)cc3)c3ccccc3c2=O)cc1,/,/,-15%,/,/,/,/
O=C(NCCN1CCN(C(=O)c2ccc([N+](=O)[O-])cc2)CC1)C(=O)Nc1ccc(F)cc1,4,3,0%,25,?,17%,/
Cc1sc2ccccc2[n+]1CCC[n+]1c(C)sc2ccccc21,/,/,-3%,/,/,/,/
O=S(=O)(Cc1ccc(Cl)cc1)c1ccccc1-c1nnc(-c2ccc(Cl)cc2)o1,-5,0,64%,3,/,-3%,27µM*
CN[C@@H](CO)C(=O)NC[C@H]1O[C@@H](n2cnc3c(=O)[nH]c(N)nc32)[C@H](O)[C@@H]1O,/,/,2%,/,/,/,/
COc1ccc(S(=O)(=O)N2CCCC2C(=O)Nc2nc3c(s2)CCCC3)cc1 (configuration not stated),-19,2,6.3µM*,-12,4,1%,0%
Cc1ccc2c(CN3CCN(C(=O)c4ccc(F)cc4)CC3)cc(=O)oc2c1,/,/,0%,/,/,/,/
CCOC(=O)C1=C(C)NC(=O)CC1c1cc2c(cc1Br)OCO2 (configuration not stated),-4,-3,2%,-15,-8,-4%,/
O=C(Nc1ccc(F)cc1)C(CCc1ccccc1)N1CCN(c2ccncc2)CC1 (configuration not stated),/,/,0%,/,/,/,/
SMILES,KCNH2 WT inh,TRPV1 agonist,ClpP mod,TRPV1 PAM,KCNH2 3.1 inh,p53 reactivation,ClpP validation
CCOC(=O)c1[nH]c2ccccc2c1NC(=O)c1cc(OCC)c(OCC)c(OCC)c1,/,/,45%,/,/,/,12%
Cc1ccc(C2Nc3ccccc3-c3nc4ccccc4n32)o1 (configuration not stated),15,28,0.71µM*,-5,7,?,11µM*
O=C(Nc1ccc(F)c(F)c1)c1cnn2c1NC(=C1CC1)C=C2C(F)F,/,/,1%,/,/,/,/
Cc1ccc(-c2cc3nc(-c4ccccc4)cc(N4CCOCC4)n3n2)cc1,0,2,8.9µM*,-12,-5,8%,34µM*
Cc1ccc(CCNC(=O)c2cc3c(=O)oc4ccccc4c3s2)cc1,/,/,-2%,/,/,/,/
COc1ccc(-c2cc3nc(-c4ccccc4)cc(N4CCC5(CC4)OCCO5)n3n2)cc1,-9,0,7.1µM*,-10,3,-7%,4.9µM*
CCOc1ccc(CC(=O)Nc2c(C(=O)Nc3ccc(OC)cc3OC)oc3ccccc23)cc1,/,/,31%,/,/,/,19µM*
COc1ccc(-c2cc(C(=O)NCCc3ccccc3)c3c(-c4ccccc4)[nH]nc3n2)cc1OC,/,/,395%,/,/,/,24µM*
CN1C(=O)c2ccc(S(=O)(=O)c3ccc(C(=O)O)cc3)cc2C1=O,5,5,-2%,-9,-11,7%,/
COc1ccc(S(=O)(=O)NCC(=O)N(CC(=O)NCC2CCCO2)Cc2ccccc2)cc1 (configuration not stated),-11,-3,0%,1,-3,-1%,/
Fc1ccc2nc(Nc3nc4cc5c(cc4s3)OCCO5)sc2c1,-5,1,6.3µM*,1,-2,?,3.9µM*
COc1ccc(NC(=O)CC2C(=O)N(C)C(=S)N2CCc2ccc(F)cc2)cc1 (configuration not stated),5,2,-2%,-5,-4,-3%,/
COc1ccc(-c2ccc(N(C)C)cc2)cc1[C@H]1[C@H]2C=CC[C@@H](C)[C@@H]2C(=O)N1Cc1ccccc1,6,?,2.2µM*,-9,-11,13%,34µM*
CCOc1ccc(-n2cc(-c3ccccc3)c3c(NCc4ccc(F)cc4)ncnc32)cc1,/,/,5%,/,/,/,/
c1ccc(-c2ccc(-c3csnn3)cc2)cc1,4,-4,88%,9,-2,16%,-1%
Brc1cccc(-c2nnn3c2nc(NCc2ccc4c(c2)OCO4)c2ccccc23)c1,/,/,23%,/,/,/,?

# Assay outcomes (PubChem BioAssay)
